Each structure is given as a SMILES string. Among all 320,000 compounds or so, about 2,800 (0.88%) were called active.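 The calls were made as follows: active = inhibition above the mean inhibition of all tested compounds plus 3 SD, computed separately for each screening campaign (cut at about 15% in these data); inactive = the rest.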 The entries come from a sample that favours actives as a whole.

For the assay, the target named is Serine/threonine-protein phosphatase PP1-alpha catalytic subunit (Homo sapiens) (UniProt P62136). The experiment in a line: inhibition of human PP1 catalytic subunit – biochemical, fluorescence, OMFP substrate, single point, counter-screen for PP5 inhibitor project, primary screen (AID 2235). As to conditions: purified PP1alpha, at 6.7 µM, stronger effect = higher value. A general note: Counterscreens check selectivity or assay interference.
Sequence of Serine/threonine-protein phosphatase PP1-alpha catalytic subunit (Homo sapiens) (P62136 whole entry, looked up): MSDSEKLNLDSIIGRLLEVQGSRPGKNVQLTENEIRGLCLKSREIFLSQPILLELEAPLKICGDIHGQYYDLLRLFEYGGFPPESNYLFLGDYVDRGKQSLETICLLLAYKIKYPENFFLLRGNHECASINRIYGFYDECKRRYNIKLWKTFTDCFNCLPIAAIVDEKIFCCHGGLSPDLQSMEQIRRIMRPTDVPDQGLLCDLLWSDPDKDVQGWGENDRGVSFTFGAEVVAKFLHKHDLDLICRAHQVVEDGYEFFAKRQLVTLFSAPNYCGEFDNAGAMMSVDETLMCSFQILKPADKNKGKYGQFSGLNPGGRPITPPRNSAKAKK
On to `O=C(O)c1ccccc1NC(=O)C1C2CCC(O2)C1C(=O)O` (stereo not given), for which the inhibition is 33.1% (active). The figure for `CCOP(=O)(OCC)C(NC(=O)c1ccc(C)cc1)C(Cl)(Cl)Cl` (stereo not given) is -1.96% (inactive). The figure for `COCc1cc(OC(=O)N(C)C)nc(-c2ccc(C)c(Cl)c2)n1` is -1.37% (inactive).

Take `COC(=O)C1=C(c2cc3ccccc3o2)C[C@@H]2CC[C@H]1N2C(=O)NC1CCCCC1`: the inhibition was -1% (inactive). As for `O=c1[nH]c(CN2CC=C(c3ccccc3)CC2)nc2scc(-c3cccs3)c12`, the figure is 18.9% (active); as for `Cc1ccc(-c2nn(CCC#N)cc2C(=O)O)cc1C`, 0.33% (inactive); as for `COC(=O)C1=C(c2cccc(OCc3ccccc3)c2)C[C@@H]2CC[C@H]1N2C(=O)NNCc1ccccc1`, 7.24% (inactive).

Consider `CNC(=O)Nc1ccc(C(O)(C(=O)OC)C(F)(F)F)cc1` (stereo not given), for which the inhibition is 1.95% (inactive). As to `Cc1ccc(C2CN(C)CC2C(=O)c2ccc(F)cc2)cc1` (stereo not given), the inhibition was -2.93% (inactive).

Regarding `Cc1ccc(P(=S)(c2ccc(C)o2)N2CCOCC2)o1`, the inhibition is 3.58% (inactive).

In the case of `CC(C)Nc1nc(Cl)nc(NC(C)C)n1`, the inhibition was -5.49% (inactive). As for `Cc1ccc(Cn2c(C)c3cnn(CC(=O)N4CCC5(CC4)OCCO5)c(=O)c3c2C)cc1`, the figure is 10.3% (inactive); as for `CCOP(=O)(OCC)C(O)c1ccc(OC)cc1OC` (stereo not given), 47.2% (active); as for `CC(=O)Nc1ccc(C(=O)C(Cc2ccccc2)N(C)C)cc1` (stereo not given), -0.99% (inactive). Turning to `CCOP(=O)(OCC)C(NC(=O)c1ccc(OC)cc1)C(Cl)(Cl)Cl` (stereo not given), the inhibition was 0.9% (inactive).

A word on the inhibition: it is the change of the read-out against control, counted positive when it falls.

The record behind these values is PubChem BioAssay AID2235 (The Scripps Research Institute Molecular Screening Center, 2010).
